From PubChem BioAssay (NCI)
This is part of a sample that, as a whole, favours compounds with a hit. Of some 83,000 tested, about 20% had one in any assay.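 In brief: 96-well plates, 48 h treatment, single concentration, percent growth endpoint.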 Calls of active or inactive are those of the source. How the source made its calls: active means growth percent below 10; inactive means the rest.

system: A549/ATCC NSCLC; assay: NCI-60 one-dose screen, 48 h (100 = growth as untreated, 0 = no growth, -100 = all killed); conditions: 10 µM unless noted

Compound | growth
Clc1nc(N2CCC[N+]3(CC2)CC[N+]2(CCCNCC2)CC3)nc(N2CCC[N+]3(CC2)CC[N+]2(CCCNCC2)CC3)n1 (centres undefined) | 86.1% (inactive)
O=C(Nc1ccccc1CNc1nc(Nc2ccc(OCCN3CCCC3)cc2)ncc1Cl)NC1CCCCC1 | 85.4% (inactive)
Cc1nc2c(c(-c3ccccc3)n1)Cc1c(ccc3ccccc13)O2 | 96% (inactive)
COC(CCP(=O)(c1ccccc1)c1ccccc1)(C(=O)c1ccccc1)c1ccccc1 (centres undefined) | 48.1% (inactive)
Nc1ncc(-c2ccc3ncnc(N4CCc5cc(F)c(Cl)cc54)c3c2)cc1C=O | 7.18% (active)
CC(C)(C)n1cc(-c2ccnc(NCCNS(=O)(=O)c3ccc(C(F)(F)F)cc3)c2)c(-c2ccccc2)n1 | 78.2% (inactive)
Clc1ccc(C2=Nn3c(nnc3-c3cc(Cl)cc(Cl)c3Cl)SC2)cc1 | 58.2% (inactive)
O=C(NC1CCCCCC1)c1ccc2c(=O)n3c(nc2c1)CCCCC3 | 97% (inactive)
C=C1C(=O)O[C@H]2[C@H]1CC/C(CNC(=O)/C=C/c1cc(OC)c(OC)c(OC)c1)=C\CC[C@@]1(C)O[C@@H]21 | 40% (inactive)
Cc1c(CC(=O)Nc2ccccc2)nnn1-c1ccccc1 | 107% (inactive)
CCn1c2ccccc2c2cc(C(O)c3cccc4ncccc34)ccc21 (centres undefined) | 20.7% (inactive)
CSc1nc(CC(C)C)c(C#N)c(=O)n1C | 80.7% (inactive)
Oc1c(Cl)cc(Cl)c2ccc(CN3CCNCC3)nc12 | 30.8% (inactive)
CO[C@H]1CC(c2ccc[nH]2)=N[C@]12O[C@@H](C)C[C@@H]1CCCCCCCc3ccc([nH]3)[C@H]12 | 11.2% (inactive)
